Measurements reported in PubChem BioAssay (NCATS).
Inconclusive results are not listed. Values without a mark were called inactive. Active and inactive are the calls of the source. The call rests on the fitted dose curve; in most records, active means well fitted cell-killing curve with a large enough effect; inconclusive means small, poorly fitted or top-dose-only effect, or effect the other way; inactive means no such curve, though single readings can be large or run the other way.

test: Quantitative High-Throughput drug screen in 47 multiple myeloma cell lines against the NCATS MIPE library collection: VP6_DJ cell viability assay (AID 1919867); conditions: ATP luminescence, 48 h; series mostly up to 45.8 µM; viability (% of DMSO): at the top concentration; further: nearly all actives have a fitted effect of over 40% in size
Source text: PI: Beverly A. Mock Ph.D.
Laboratory of Cancer Biology and Genetics,
Center for Cancer Research, National Cancer Institute,
National Institute of Health, Bethesda, Maryland
Drug resistance and disease progression are common in multiple myeloma (MM) patients, underscoring the need for new therapeutic combinations. […] We hypothesized that effective combinations would reduce MYC expression and enhance p16 activity. […] These preclinical data identify potentially useful drug combinations for evaluation in drug-resistant MM and reveal potential mechanisms of combined drug sensitivity.
Described herein is the primary MIPE qHTS used to cherrypick compounds. Validated compounds were then further tested for potential synergistic activiy.
[1] Peat TJ, Gaikwad SM, Dubois W, Gyabaah-Kessie N, Zhang S, Gorjifard S, Phyo Z, Andres M, Hughitt VK, Simpson RM, Miller MA, Girvin AT, Taylor A, Williams D, D'Antonio N, Zhang Y, Rajagopalan A, Flietner E, Wilson K, Zhang X, Shinn P, Klumpp-Thomas C, McKnight C, Itkin Z, Chen L, Kazandijian D, Zhang J, Michalowski AM, Simmons JK, Keats J, Thomas CJ, Mock BA. Drug combinations identified by high-throughput screening promote cell cycle transition and upregulate Smad pathways in myeloma. Cancer Lett. 2023 Aug 1;568:216284. doi: 10.1016/j.canlet.2023.216284. Epub 2023 Jun 24. PMID: 37356470; PMCID: PMC10408729.
SEQUENCE No. (e.g., 1, 2, 3, etc.); […] (e.g., Cells, Incubation, Reagent, etc.); VALUE and DESCRIPTION.
1; Cells; 5 uL; white, solid bottom 1536-well Greiner assay plate.
2; Compounds; 23 nL; Kalypsis pin tool (Wako USA) equipped with a 1536-well pin head to transfer to the assay plates.
3; Incubation; 48 hours; 37C incubation.
4; Reagent;5uL; CellTiter Glo (Promega).
5; Detector; 425V; Luminescence; Viewlux PerkinElmer.
NOTES (numbers refer to Sequence numbers above)
1. The cell-based screening methods employed in this study were like those previously published. Briefly, the corresponding myeloma cell lines were screened in 1,536-well plates with 500 cells, 5-uL per well for inhibition of cell viability (assessed by measuring ATP levels with CellTiterGlo).
2. NCATS MIPE 4.0 library of approved and investigational drugs were added using the Kalypsis pin tool. Wells treated with DMSO only for 100% viability and media only for 0% viability were used as controls.
3. The assay plates were covered and incubated for 48 hours in a 37C, 5% CO2 incubator with controlled humidity.
4. After 48 hours, CellTilter-GloTM luminescent substrate mix (Promega) reagent was added to the assay plate and plates we incubated for 5 min at room temperature.
5. Signal was measured as median relative luminescence units on a ViewLux (PerkinElmer) multiplate reader.
[1] Heske CM, Davis MI, Baumgart JT, Wilson K, Gormally MV, Chen L, Zhang X, Ceribelli M, Duveau DY, Guha R, Ferrer M, Arnaldez FI, Ji J, Tran HL, Zhang Y, Mendoza A, Helman LJ, Thomas CJ. Matrix Screen Identifies Synergistic Combination of PARP Inhibitors and Nicotinamide Phosphoribosyltransferase (NAMPT) Inhibitors in Ewing Sarcoma. Clin Cancer Res. 2017 Dec 1;23(23):7301-7311. doi: 10.1158/1078-0432.CCR-17-1121. Epub 2017 Sep 12. PMID: 28899971; PMCID: PMC6636827.
Potency means the concentration at half of the fitted maximal effect.

Structure (SMILES)	Potency	viability (% of DMSO) [%]
Cc1nc(N)sc1-c1ccnc(Nc2ccc(N3CCOCC3)cc2)n1	3.32 µM (active)	
Nc1nc(F)nc2c1ncn2[C@@H]1O[C@H](COP(=O)(O)O)[C@@H](O)[C@H]1O		125
NC(=O)c1cnc(-c2ccc(C3(N)CCC3)cc2)c(-c2ccccc2)c1	13.2 µM (active)	
CC(C)OC(=O)C(C)(C)Oc1ccc(C(=O)c2ccc(Cl)cc2)cc1	26.4 µM (active)	
Cn1c(N2CCCCS2(=O)=O)nc(C(=O)NCc2ccc(F)cc2)c(O)c1=O		99.7
Cc1c(O)cccc1C(=O)N[C@@H](CSc1ccccc1)[C@H](O)CN1C[C@H]2CCCC[C@@H]2C[C@@H]1C(=O)NC(C)(C)C	18.7 µM (active)	
CO[C@H]1C=CC=C(C)C(=O)NC2=CC(=O)C(NCCN(C)C)=C(C[C@@H](C)C[C@H](OC)[C@@H](O)[C@@H](C)C=C(C)[C@@H]1OC(N)=O)C2=O	0.0093 µM (active)	
CC(=O)OC1C(C)OC(Oc2c(-c3ccc(O)cc3)oc3cc(O)cc(O)c3c2=O)C(O)C1OC(C)=O (stereo not given)		84.4
C=C1C(=O)[C@@]23C(CC[C@@H]1[C@H]2O)[C@@]12CO[C@]3(O)[C@@H](O)[C@@H]1C(C)(C)CC[C@@H]2O (stereo not given in full)	2.96 µM (active)	
COc1cc2ncnc(Nc3ccc(F)c(Cl)c3)c2cc1OCCCN1CCOCC1	6.79 µM (active)	
O=c1cc(CN2CCOCC2)occ1OCCCCCSc1ccnc2cc(C(F)(F)F)ccc12	7.43 µM (active)	
COc1ccc2cccc(CCNC(C)=O)c2c1	5.26 µM (active)	
O=C(NCc1ccccc1)c1csc(Nc2ccncn2)n1	16.6 µM (active)	
CNC(=O)c1ccccc1Sc1ccc2c(C=Cc3ccccn3)n[nH]c2c1	14.8 µM (active)	
CCOC(CN1C(=O)[C@](CC(=O)Nc2ccc(C)cc2)(NC(=O)Nc2ccc(C)cc2)c2ccccc21)OCC	26.4 µM (active)	
CO[C@H]1C=CO[C@@]2(C)Oc3c(C)c(O)c4c(O)c(c5c(c4c3C2=O)NC2(CCN(CC(C)C)CC2)N=5)=NC(=O)C(C)=CC=C[C@H](C)[C@H](O)[C@@H](C)[C@@H](O)[C@@H](C)[C@H](OC(C)=O)[C@H]1C	16.6 µM (active)	
CC(=O)Nc1ccc([C@H](C)C(=O)Nc2ncc(C(C)C)s2)cc1	1.66 µM (active)	
CN(C[C@@H]1COCCO1)S(=O)(=O)Nc1ccc2ccc3ncc(-c4cnn(C)c4)cc3c(=O)c2c1	2.96 µM (active)	
CC1(C)Cc2c(sc(NC(=S)NC(=O)c3ccccc3)c2C(=O)O)CO1	8.33 µM (active)	
Cn1cc(C=C2C(=O)Nc3cccnc32)c2ccccc21	10.5 µM (active)	

Structure (SMILES)	Potency	viability (% of DMSO) [%]
NC(CO)(CO)CCc1ccc(Sc2cccc(OCc3ccccc3)c2)cc1Cl	8.33 µM (active)	
COc1cccc(-c2cc(=O)c3ccccc3o2)c1N	1.32 µM (active)	
COc1ccc(C2Sc3ccccc3N(CCN(C)C)C(=O)C2OC(C)=O)cc1 (stereo not given)		116
CC(C)C[C@H](CC(=O)O)C(=O)N[C@@H](Cc1c[nH]c2ccccc12)C(=O)N[C@@H](C)c1ccccc1		153
O=C1NC(=O)C(=Cc2ccc(-c3ccc(F)cc3)o2)S1	14.8 µM (active)	
OC[C@H]1O[C@@H](n2cnc3c2NC=NC[C@@H]3O)C[C@H]1O	14.8 µM (active)	
Nc1ncnc2ccccc12		143
COc1cccc2c1CCCC2CCCN1CCN(C2CCCCC2)CC1 (stereo not given)	16.6 µM (active)	
N#CC1(c2ccc(NC(=O)c3cccnc3NCc3ccncc3)cc2)CCCC1	14.8 µM (active)	
COc1ccc(-c2coc3cc(O)ccc3c2=O)cc1		109
CC=CCC=CCCC(=O)[C@H]1O[C@@H]1C(N)=O	23.5 µM (active)	
O=C1NC(=O)C(=Cc2ccc3nccnc3c2)S1	4.57 µM (active)	
CCNc1cc(NC2CCC(O)CC2)nc(Nc2ccc3c(ccn3Cc3ccccc3)c2)n1 (stereo not given)	23.5 µM (active)	
COc1cc(NC(=O)c2ccc(-c3ccc(Cl)cc3)o2)cc(OC)c1	8.33 µM (active)	
Cc1ccc(C(C)(O)c2nc3ccccc3s2)c(C)c1 (stereo not given)		114
COc1cc2nc(-c3ccc(N4CCN(C)CC4)cc3)nc(NCCN3CCOCC3)c2cc1OC	0.187 µM (active)	
Cc1ccn(-c2ccc(-c3ncco3)cc2)c(=O)c1-c1ccc2nc(N)ncc2c1	1.66 µM (active)	
CC(C)(C)c1cc(C(=O)O)c(NC(=O)Nc2ccc3[nH]ncc3c2)s1		139
CCc1ccc(OCc2ccccc2C(=O)Nc2ccc3nc(C)cc(N)c3c2)cc1	1.32 µM (active)	
O=C(CCN1CCN(C(=O)OCc2cc(Cl)cc(Cl)c2)CC1)c1ccc2[nH]c(=O)oc2c1		138
